# Active and inactive are the calls of the source. Where a call stands in place of a potency, no number is given. Calls follow the shape of the dose curve; as a rule, active = well fitted activation curve with a large enough effect; inconclusive = small, poorly fitted or top-dose-only effect; inactive = no such curve, though single readings can be large or run the other way.
# Target: Parathyroid hormone/parathyroid hormone-related peptide receptor (Homo sapiens) (UniProt Q03431)
# Assay: qHTS for PTHR1 Agonists: Optimization Screen against the NCGC LOPAC library (AID 1347079)
# Conditions: HEK293 GP2 PTHR1 GloSensor cAMP luminescence, 1 h; series mostly up to 57.1 µM
# Source text: The goal of the proposed studies is to discover new compounds that act as potent agonists on the parathyroid hormone receptor type-1 (PTHR1). The PTHR1 plays critical roles in maintaining blood calcium and phosphate levels, as well as in controlling bone remodeling. PTHR1 agonists could thus be useful for treating diseases such as hypoparathyroidism and osteoporosis. In the former disease, an agonist drug would help maintain normal blood calcium and phosphate levels under conditions of parathyroid hormone deficiency. In the latter disease, an agonist drug would stimulate new bone formation and thus reduce the risk of fracture, under conditions of bone fragility, as occurs in aging. We performed an optimization assay of the quantitative high-throughput screening (qHTS) for the parathyroid hormone receptor type-1 (PTHR1) against the NCGC LOPAC library collection of […] compounds using a unique HEK-293-derived cell line (GP2) that expresses the PTHR1 and a GloSensor cAMP reporter construct. Increase in signal (activation / agonist) is the desired outcome for compounds of interest. NIH Chemical Genomics Center [NCGC] NIH Molecular Libraries Probe Production Centers Network [MLPCN] MLPCN Grant: P01 DK011794 Assay Submitter (PI): Thomas Gardella PhD, Massachusetts General Hospital
# Reagents / Controls: M-PTH (1-15) peptide hormone fragments was provided by the assay provider and was used as a control. Column 1 was treated with M-PTH titration (1:2 dilution) beginning with a final concentration of 10uM. Column 2 was treated with M-PTH final concentration of 10uM. Columns 3 and 4 were treated with DMSO only to assess background and noise signal. Assay Steps: Four microLiter of cells suspension was dispensed in a 1536-well assay plate at a final density of 3000 cells/well. The plates were incubated overnight, after which 4uL of 0.5mM of BloTium Luciferin plus 0.5mM IBMX was added. Next, the plate was incubated at 37C for 1hr before 23nL of compound (at various final concentrations from 40uM to 0.32uM) and control were added using a 1536-well array Kalypsys pin-tool. The treated plates were again incubated at 37C for another hour. Luminescence signal was obtained using the PerkinElmer ViewLux plate reader after 15min or room temperature incubation.
# Potency is read from the fitted curve at half-maximal effect.
# Parathyroid hormone/parathyroid hormone-related peptide receptor (Homo sapiens), sequence (Q03431 whole entry, looked up): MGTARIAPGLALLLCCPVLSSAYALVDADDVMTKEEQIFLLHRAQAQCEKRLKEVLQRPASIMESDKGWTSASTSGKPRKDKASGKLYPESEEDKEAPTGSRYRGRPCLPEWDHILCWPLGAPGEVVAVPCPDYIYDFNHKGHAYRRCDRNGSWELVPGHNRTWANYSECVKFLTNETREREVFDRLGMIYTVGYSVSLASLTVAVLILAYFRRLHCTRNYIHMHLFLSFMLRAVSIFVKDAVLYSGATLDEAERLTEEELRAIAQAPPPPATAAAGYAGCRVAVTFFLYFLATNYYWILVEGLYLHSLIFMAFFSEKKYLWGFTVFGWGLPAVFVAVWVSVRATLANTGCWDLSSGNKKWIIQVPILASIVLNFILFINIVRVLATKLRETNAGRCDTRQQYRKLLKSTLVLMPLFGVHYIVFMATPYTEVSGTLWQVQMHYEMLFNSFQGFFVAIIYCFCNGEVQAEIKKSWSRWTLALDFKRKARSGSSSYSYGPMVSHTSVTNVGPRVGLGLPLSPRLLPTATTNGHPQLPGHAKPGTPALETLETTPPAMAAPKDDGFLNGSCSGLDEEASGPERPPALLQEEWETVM
row,SMILES,Potency
1,Clc1ccc2c(c1)C(N1CCNCC1)=Nc1ccccc1O2,inactive
2,COc1ccc2[nH]cc(CCNC(C)=O)c2c1,inactive
3,COC(=O)Nc1nc2ccc(C(=O)c3cccs3)cc2[nH]1,inactive
4,NS(=O)(=O)c1cc2c(cc1Cl)NCNS2(=O)=O,inactive
5,OCCN(CCO)c1nc(N2CCCCC2)c2nc(N(CCO)CCO)nc(N3CCCCC3)c2n1,inactive
6,COc1cc2c(c(OC)c1OC)-c1ccc(OC)c(=O)cc1[C@@H](NC(C)=O)CC2,inactive
7,Clc1ccc(C(c2ccccc2Cl)C(Cl)Cl)cc1 (stereo not given),inactive
8,CCOC(=O)c1ncn2c1CN(C)C(=O)c1cc(F)ccc1-2,inactive
9,Cc1cc(C(C)(C)C)c(O)c(C)c1CC1=NCCN1,inactive
10,CN(C)c1nc(N(C)C)nc(N(C)C)n1,inactive
11,CCC1(C)CC(=O)NC1=O (stereo not given),inactive
12,CS(=O)(=O)Nc1ccc([N+](=O)[O-])cc1Oc1ccccc1,inactive
13,CC(C)NCC(O)c1ccc(O)c(O)c1 (stereo not given),11.9 nM (active)
14,CN1CCC(=C2c3ccccc3C=Cc3ccccc32)CC1,inactive
15,Cn1c(=O)c2[nH]cnc2n(C)c1=O,inactive
16,Cn1ccc2cc3c(cc21)CCN3C(=O)Nc1cccnc1,inactive
17,CC1COc2c(N3CCN(C)CC3)c(F)cc3c(=O)c(C(=O)O)cn1c23 (stereo not given),inactive
18,COc1ccc2c(c1)c(CC(=O)O)c(C)n2C(=O)c1ccc(Cl)cc1,inactive
19,CC(COc1ccccc1)N(CCCl)Cc1ccccc1 (stereo not given),inactive
20,CN(Cc1cnc2nc(N)nc(N)c2n1)c1ccc(C(=O)N[C@@H](CCC(=O)O)C(=O)O)cc1,inactive

row,SMILES,Potency
1,Cc1cn([C@H]2C[C@H](N=[N+]=[N-])[C@@H](CO)O2)c(=O)[nH]c1=O,inactive
2,Nc1nnc(-c2cccc(Cl)c2Cl)c(N)n1,inactive
3,CC#C[C@]1(O)CC[C@H]2[C@@H]3CCC4=CC(=O)CCC4=C3[C@@H](c3ccc(N(C)C)cc3)C[C@@]21C,inactive
4,COc1ccccc1OCC(O)CN1CCN(CC(=O)Nc2c(C)cccc2C)CC1 (stereo not given),inactive
5,COc1ccccc1OCCNCC(O)COc1cccc2[nH]c3ccccc3c12 (stereo not given),inactive
6,Fc1ccc([C@@H]2CCNC[C@H]2COc2ccc3c(c2)OCO3)cc1,inactive
7,Cc1cn([C@H]2C=C[C@@H](CO)O2)c(=O)[nH]c1=O,inactive
8,Nc1ccn([C@H]2CC[C@@H](CO)O2)c(=O)n1,inactive
9,COc1ccc(CCN(C)CCCC(C#N)(c2ccc(OC)c(OC)c2)C(C)C)cc1OC (stereo not given),inactive
10,CC(C(=O)O)c1cccc(C(=O)c2ccccc2)c1 (stereo not given),inactive
11,Cn1cnc2c1c(=O)[nH]c(=O)n2C,inactive
12,CN1CCC(=C2c3ccccc3CC(=O)c3sccc32)CC1,inactive
13,CN1C(C(=O)Nc2ccccn2)=C(O)c2ccccc2S1(=O)=O,inactive
14,CN(C)CCOC(c1ccccc1)c1ccccc1,inactive
15,COc1cc2nc(N3CCN(C(=O)c4ccco4)CC3)nc(N)c2cc1OC,inactive
16,COc1cc2nc(N3CCN(C(=O)C4COc5ccccc5O4)CC3)nc(N)c2cc1OC (stereo not given),inactive
17,O=C(Nc1ccc([N+](=O)[O-])cc1Cl)c1cc(Cl)ccc1O,inactive
18,CCCNCC(O)COc1ccccc1C(=O)CCc1ccccc1 (stereo not given),inactive
19,CC(CCc1ccc(O)cc1)NCCc1ccc(O)c(O)c1 (stereo not given),inactive
20,O=C(c1ccc(OCCN2CCCCC2)cc1)c1c(-c2ccc(O)cc2)sc2cc(O)ccc12,inactive

# Reference: PubChem BioAssay (NCATS)
